Test [1] in a line: qHTS assay for small molecule agonists of the p53 signaling pathway (AID 651631; calls by dose curve; further: nearly all actives have a fitted effect of over 15% in size). In a few lines:
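HCT-116 p53RE-bla reporter line, 16 h compound treatment at 37 °C, then fluorescence after 2 h with B/G FRET substrate.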
For orientation: Quantitative high-throughput screening tests each substance at several concentrations.

Test [2] in a line: qHTS assay for small molecules that induce genotoxicity in human embryonic kidney cells expressing luciferase-tagged ATAD5 (AID 651632). Further: nearly all actives have a fitted effect of over 15% in size. Further: potency means the concentration at half of the fitted maximal effect. An outline of the steps: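 Concentration-response screen for ATAD5 upregulation in HEK293T luciferase reporter cells; 16 hr treatment at 37C, then luminescence after 30 min with Amplite at room temperature.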
A short description of test [3]: qHTS assay for small molecules that induce genotoxicity in human embryonic kidney cells expressing luciferase-tagged ATAD5 - cell viability (AID 651634; calls by dose curve; further: nearly all actives have a fitted effect of over 25% in size). An outline of the steps: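 15.5 hr compound or vehicle exposure of HEK293T cells expressing luciferase-tagged ATAD5 at 37C; live-cell protease activity is read by fluorescence after 30 min of CellTiter-Fluor.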
Test [4] can be described thus: qHTS assay for small molecule disruptors of the mitochondrial membrane potential - cell viability (AID 720634; calls by dose curve;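 further: human HepG2 liver cancer cells; series mostly up to about 83 µM; nearly all actives have a fitted effect of over 20% in size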). In a few lines: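 In this qHTS format, HepG2 cells plated overnight were pinned with compound, incubated 1 hr, and assayed for ATP luminescence with CellTiter-Glo after m-MPI dye addition.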
A short description of test [5]: qHTS assay for small molecule disruptors of the mitochondrial membrane potential (AID 720635). Further: potency means the concentration at half of the fitted maximal effect. In a few lines:
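Mitochondrial membrane potential tracked with Mito-MPS dye, red aggregates (ex 540/em 590 nm) against green monomers (ex 490/em 535 nm). Compound treatment 1 hr at 37C, dye 30 min in HepG2.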

Test [6] in a line: qHTS assay to test for compound auto fluorescence at 535 nm (green) in HepG2 cells (AID 720675).
Test [7] in a line: qHTS assay to test for compound auto fluorescence at 460 nm (blue) in HEK293 cells (AID 720678). In a few lines:
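After cell attachment (4-5 hr, 37C), compounds were pinned onto HEK293 monolayers in 10% dialyzed FBS medium. The blue channel (405/460 nm) was read following overnight culture. Equivalency was calculated against triamterene.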

The nature of test [8]: qHTS assay to test for compound auto fluorescence at 590 nm (red) in HEK293 cells (AID 720679). In a few lines:
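Plates of HEK293 cells (10% dialyzed FBS) are treated with 23 nL compound or DMSO vehicle after a 4-5 hr attachment period, incubated overnight at 37C, and read for red fluorescence at 540/590nm.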

A short description of test [9]: qHTS assay to test for compound auto fluorescence at 590 nm (red) in HepG2 cells (AID 720674). An outline of the steps: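 Red autofluorescence (Ex/Em 540/590 nm, Rose Bengal sodium equivalents) was measured in HepG2 cells, 2,000 per well in MEM plus 10% FBS, plated overnight at 37 C. Readings were taken 1 hr after adding 23 nL compound or DMSO, at 37 C and 5% CO2.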

A short description of test [10]: qHTS assay for small molecule agonists of the p53 signaling pathway - cell viability (AID 651633; calls by dose curve;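 further: p53RE-bla HCT reporter cells with a stable beta-lactamase p53 reporter; series mostly up to about 83 µM; nearly all actives have a fitted effect of over 30% in size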). In a few lines: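 Viability counter-read: CellTiter-Glo luminescence (30 min, room temperature) in the same p53RE-bla plates. These plates had been exposed to compounds for 16 h at 37 C.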

Unmarked numbers belong to inactive results. Inconclusive results are not listed. Active and inactive are the calls of the source. Unless noted, the call rests on the fitted dose curve; in most records, active means well fitted curve in the direction sought with a large enough effect in the repeat runs; inconclusive means weak or mixed curves; inactive means no such curve, though single readings can be large; an effect the other way counts as inactive or inconclusive.
On the % scale 0 is the no-effect control and ±100 the full control effect.

In the case of `CCCCCCCCCCCCCCCCCCOCC(O)CO` (centres undefined), the Potency entry in test [1], in test [2], in [3], in test [4], in test [5] and in [7] was “inactive” in each case. Further, the compound was called inactive in [6] and in test [8].

`CCCCCCCCCCCCCCCCCC(=O)OCCCCCCCCCCCCCC(C)C`: the Potency result in test [1], in test [2], in test [3], in test [4], in [5] and in test [7] was “inactive” in each case. Moreover, the outcome in [9] and in test [6] was inactive.

Take `O=C(O)C(O)[C@H](O)[C@@H](O)[C@H](O)[C@H](O)CO` (some centres undefined): the Potency result in test [1], in [2], in [10], in [3] and in test [7] was “inactive” in each case. In addition, the call in [9], in test [6] and in test [8] was inactive.

Take `C=C(C)C(=O)NCCC[N+](C)(C)C`: the Potency result in test [1], in test [2], in test [3], in test [4], in test [5] and in test [7] was “inactive” in each case. The compound was classed as inactive in test [9], in test [6] and in [8].

As for `Nc1cc(C(Cl)=C(Cl)Cl)c(S(N)(=O)=O)cc1S(N)(=O)=O`, the Potency entry in test [1], in [2], in test [3], in test [4], in [5] and in test [7] was “inactive” in each case. Further, the result in test [9], in test [6] and in test [8] was inactive.

Regarding `O=C(O)c1ccc[n+]([O-])c1`, the Potency entry in test [1], in test [2], in test [3], in test [4], in test [5] and in [7] was “inactive” each time. In addition, the call in test [9], in test [6] and in [8] was inactive.

For the compound `C1COCCO1`, the Potency result in test [1], in [2], in test [10], in test [3] and in [7] was “inactive” each time. Besides, the outcome in test [9], in test [6] and in test [8] was inactive.

For `O=C1C(CCS(=O)c2ccccc2)C(=O)N(c2ccccc2)N1c1ccccc1` (centres undefined), the Potency entry in [1], in test [2], in test [3], in test [4] and in [5] was “inactive” in each case. For the same compound, in test [9], the fluorescence, relative to Rose Bengal was -0.0311% [at 18.6 µM]. In addition, the fluorescence, % of triamterene in [7] is -0.0077% [at 18.6 µM].

Turning to `COc1cc(O)cc(O)c1`, the Potency result in test [1], in [2], in test [3], in [4] and in test [7] was “inactive” throughout. Further, the outcome in [9], in [6] and in [8] was inactive.

Consider `CCO[Si](CCCN=C=O)(OCC)OCC`, for which the Potency entry in test [1], in [2], in [10], in [3] and in [7] was “inactive” throughout. Also, the compound was classed as inactive in test [9], in test [6] and in [8].

As to `Cc1ncc(CSSCc2cnc(C)c(O)c2CO)c(CO)c1O`, the Potency result in test [1], in test [2], in test [10], in test [3], in test [4] and in [7] was “inactive” in each case. The call in test [6] and in test [8] was inactive.

Consider `Cc1nc(-c2ccc(OCC(C)C)c(C#N)c2)sc1C(=O)O`, for which the Potency entry in [1], in [10], in test [3] and in test [7] was “inactive” in each case. Also, the Potency in test [2] was 0.15 µM (active). The call in [9], in test [6] and in test [8] was inactive.

Regarding `NCCN1CCNC1=O`, the Potency entry in test [1], in test [2], in test [3], in [4] and in [7] was “inactive” throughout. Also, the compound was classed as inactive in test [6] and in test [8].

In the case of `C=C(C)[C@H]1CC=C(C)CC1`, the Potency result in test [1], in [2], in test [10], in test [3] and in test [7] was “inactive” throughout. For the same compound, in [8], the compound was classed as inactive.

As for `c1ccc2cnncc2c1`, the Potency entry in [1], in test [2], in test [3], in test [4], in [5] and in test [7] was “inactive” throughout. Further, the compound was classed as inactive in [9], in [6] and in test [8].

`COC[C@H](c1ccc(C(F)(F)F)cc1)N1CCN(C2(C)CCN(C(=O)c3c(C)ncnc3C)CC2)C[C@H]1C`: the Potency result in [1], in test [2], in [10], in test [3], in [4] and in [7] was “inactive” each time. The compound was classed as inactive in test [6] and in [8].

`NC(=O)CCCCC1CCSS1` (centres undefined): the Potency result in test [1], in [2], in test [10], in test [3], in test [4] and in test [7] was “inactive” each time. In addition, the call in test [8] was inactive.

For `Nc1nc2c(ncn2CCC(CO)CO)c(=O)[nH]1`, the Potency entry in test [1], in test [2], in test [3], in [4], in test [5] and in test [7] was “inactive” each time. Also, in test [6], the outcome was inactive.

As to `NC(=O)Nc1nc2ccccc2[nH]1`, the Potency entry in [1], in test [2], in [3], in test [4] and in test [7] was “inactive” each time. The outcome in [9] and in test [6] was inactive.

`CC12CCC(CC1=O)C2(C)C` (centres undefined): the Potency entry in [1], in test [2], in [3], in test [4], in test [5] and in [7] was “inactive” in each case. The call in [6] and in test [8] was inactive.

Consider `N[C@@H](CS)C(=O)O`, for which the Potency result in [1], in test [2], in [3], in [4] and in test [7] was “inactive” in each case. In addition, the Potency in test [5] was 27.7 µM (active). In addition, the compound was classed as inactive in test [9] and in [6].

In the case of `CCN1CCCC1CNC(=O)c1cc(S(N)(=O)=O)ccc1OC` (centres undefined), the Potency result in [1], in test [2], in test [3], in test [4] and in test [7] was “inactive” in each case. In addition, the call in [9] and in test [8] was inactive.

Regarding `COc1ccc(N=[N+]([O-])c2ccc(OC)cc2)cc1`, the Potency entry in test [1], in [10], in [3] and in test [7] was “inactive” each time. The values for the Potency in [2] and in test [5] were 0.136 µM (active) and 27 µM (active), respectively. In addition, the compound was classed as inactive in test [9], in test [6] and in [8].

`FC(F)(F)C(F)(F)C(F)(F)C(F)(F)C(F)(F)C(F)(F)C(F)(F)C(F)(F)C(F)(F)C(F)(F)F`: the activation in [1] is -5.47% [at 8.3 µM]; in [2], 3.4% [at 8.08 µM]. Also, the activity, negative = cytotoxicity in test [3] was 13.6% [at 8.08 µM]. For the same compound, the activity change, negative = cytotoxicity in test [4] was 3.63% [at 8.08 µM]. The ratio activity, negative = MMP loss in [5] was 21.5% [at 8.08 µM]. For the same compound, in [9], the fluorescence, relative to Rose Bengal is 0.158% [at 9.17 µM]. The fluorescence, % of triamterene in test [7] was -0.0034% [at 9.17 µM]. Moreover, the fluorescence, % of fluorescent control in [8] is -0.155% [at 9.17 µM].

`CC(=O)CCc1ccc(O)cc1`: the Potency entry in test [1], in test [2], in test [10], in test [3] and in test [7] was “inactive” throughout. The compound was classed as inactive in [9] and in [8].

Turning to `C=CCSCC1Nc2cc(Cl)c(S(N)(=O)=O)cc2S(=O)(=O)N1` (centres undefined), the Potency entry in test [1], in test [2], in test [3], in [4], in test [5] and in test [7] was “inactive” each time. For the same compound, the outcome in [9], in test [6] and in [8] was inactive.

As for `NC(=O)c1ncn([C@@H]2O[C@H](CO)[C@@H](O)[C@H]2O)c1O`, the Potency result in test [1], in test [2], in test [3], in test [4], in test [5] and in test [7] was “inactive” throughout. Besides, the outcome in [9], in test [6] and in test [8] was inactive.

`CC(C)(C)OC(=O)N1C[C@@H](F)C[C@H]1C(=O)O`: the Potency entry in [1], in [2], in [3], in [4], in [5] and in test [7] was “inactive” throughout. The compound was classed as inactive in [9] and in test [8].

In the case of `CCC(=O)c1cccc(Cl)c1`, the Potency result in [1], in [2], in test [3], in test [4] and in [7] was “inactive” throughout. The call in [6] and in [8] was inactive.

The record behind these values is PubChem BioAssay (Tox21).
